Screens as filed in PubChem BioAssay.
PI5P4Ka inh – blocks human PI5P4K alpha kinase activity. AID 652105. 330,000 compounds, 1.2% hits. max response, %. P48426. PI5P4Kalpha enzyme, ADP-Glo luminescence, 60 min; hits give low values; active = max response of -50% or lower; inconclusive = between -30% and -50%; inactive = -30% or higher; note: value at the top dose of about 77 µM
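PI5P4Kalpha ADP-Glo assay; 5 microM ATP final; 60 min RT reaction; HEPES pH 7.4/EGTA/CHAPS, 5% DMSO; controls lacking substrate or enzyme; luminescent end-point.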
Pol beta inh – inhibitors of human DNA polymerase beta. AID 485314. P06746. 340,000 compounds, 1.3% hits. Pol beta primer extension/strand displacement, fluorescence kinetic. Potency, µM (series often up to 114 µM), actives largely listed as inhibitors
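Enzyme-only controls used 10 nM Pol beta; buffer lacking enzyme served as negative control. Compound preincubated 15 min, then 50 nM substrate added; 0 and 10 min reads at room temperature.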
Pol iota inh – blocks human DNA polymerase iota activity. 390,000 compounds, 1% hits. Pol iota fluorescent replication assay, 10 min. Potency, µM (highest dose often 115 µM), actives largely listed as inhibitors. Q9UNA4
Target sequence (Q9UNA4 whole entry, looked up): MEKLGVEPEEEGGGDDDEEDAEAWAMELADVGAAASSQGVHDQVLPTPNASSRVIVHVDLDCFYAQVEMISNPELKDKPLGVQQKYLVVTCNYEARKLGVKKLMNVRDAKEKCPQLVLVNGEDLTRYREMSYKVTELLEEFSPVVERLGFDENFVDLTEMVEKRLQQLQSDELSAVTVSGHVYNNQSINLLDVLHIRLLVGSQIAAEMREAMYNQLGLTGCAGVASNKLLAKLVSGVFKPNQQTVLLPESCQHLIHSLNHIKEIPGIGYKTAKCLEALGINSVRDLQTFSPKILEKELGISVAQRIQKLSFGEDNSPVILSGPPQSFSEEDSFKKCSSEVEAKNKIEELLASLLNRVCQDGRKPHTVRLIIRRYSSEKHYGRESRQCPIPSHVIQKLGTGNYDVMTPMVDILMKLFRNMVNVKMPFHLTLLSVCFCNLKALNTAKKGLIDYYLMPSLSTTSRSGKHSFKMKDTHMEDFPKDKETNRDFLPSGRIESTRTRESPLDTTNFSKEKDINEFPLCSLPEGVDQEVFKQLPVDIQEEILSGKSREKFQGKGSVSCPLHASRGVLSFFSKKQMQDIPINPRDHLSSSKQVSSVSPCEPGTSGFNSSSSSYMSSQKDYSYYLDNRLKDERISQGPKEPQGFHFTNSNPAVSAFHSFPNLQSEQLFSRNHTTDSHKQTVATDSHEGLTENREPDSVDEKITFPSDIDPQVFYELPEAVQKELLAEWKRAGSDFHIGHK
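Fluorescent replication assay read twice, at 0 min and 10 min after adding 50 nM (final) substrate. Enzyme (10 nM) and compounds were first incubated 15 min at room temperature; enzyme-free buffer wells were negative controls.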
POLK inh – DNA polymerase kappa (human) inhibition; Q9UBT6; purified Pol kappa, fluorescent DNA synthesis assay, 10 min; Potency, µM (highest dose often 107 µM), hits mostly inhibitors; 400,000 compounds, 0.53% hits
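Kinetic fluorescence readout at 0 and 10 min followed reaction start with substrate at 50 nM final. Beforehand, enzyme (10 nM Pol kappa) stood 15 min with compound at room temperature; buffer-only wells were negative controls.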
WRN inhibitor – inhibitors of human WRN helicase; WRN helicase unwinding, fluorescent forked duplex, kinetic; Potency, µM (series often up to 114 µM), most hits filed as inhibitors; 360,000 compounds, 0.46% hits; note: nearly all actives have a fitted effect of over 55% in size
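Primary qHTS, 1536-well format. 20 nM WRN + compound, 15 min RT; start with 100 nM forked fluorophore/quencher duplex, 2 mM ATP (final); kinetic read ex 525/em 598 nm.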
POLH inh – DNA polymerase eta (human) inhibition; AID 588591; 390,000 compounds, 1.2% hits; Potency, µM (highest dose often 114 µM), hits mostly inhibitors; recombinant Pol eta, fluorescent DNA replication assay
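Fluorescent replication assay: 50 nM final substrate added after a 15 min room-temperature compound preincubation with 10 nM enzyme. Signal taken at 0 min and again at 10 min.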
Hits are given with their value; - = inactive; ? = inconclusive; . = no result given; ! = not confirmed by another sample; [ ] = another dose, or the depositor's remark. Rows were chosen to be rich in hits. Some 2.8% of all compounds tested hit in one or more screens of this group. Unless noted, calls come from the whole dose curve; as a rule, active = well fitted curve in the direction sought with a large enough effect; inconclusive = small, poorly fitted or top-dose-only effect, or another doubt; inactive = no such curve, though single readings can be large; an effect the other way counts as inactive or inconclusive.

SMILES	PI5P4Ka inh	Pol beta inh	Pol iota inh	POLK inh	WRN inhibitor	POLH inh
COc1cc(C=c2c3ccccc3n3c2cc(-c2ccccc2)[n+]3C)cc(OC)c1OC	-	.	?	-	-[11.6 µM]	-
O=S1(=O)CC(N2CCSCC2)CN1Cc1cn(Cc2ccc(Cl)cc2)nn1 (stereo unspecified)	-	.	.	.	-	.
Cc1cc(NS(=O)(=O)c2ccc(NC(=O)CCCOc3ccccc3C)cc2)nc(C)n1	?	-	10µM	-	?	79µM
Cc1nc2ccccc2nc1/C=C/c1ccc(N(C)C)cc1	.	.	-	-	.	.
O=C(/C=C/c1ccc(Br)cc1)NC(=S)NNC(=O)c1ccco1	-52	-	-	-	-	-
CCOC(=O)CSc1nnc(-c2cc(OC)c(OC)c(OC)c2)o1	-	-	-	-	-	-
Cc1ccc(-n2c(Cc3cccn3C)nnc2SCC(=O)NCc2ccc3c(c2)OCO3)cc1	.	8.9µM	?	-	-[11.6 µM]	-
Cc1c(C(=O)N2CCOCC2)c(S(=O)(=O)Nc2ccc(C(C)C)cc2)c(C)n1C	-	-	-	-	-	-
O=C(Nc1ccccc1N1CCOCC1)C1Cc2ccccc2CN1C(=O)c1ccco1 (stereo unspecified)	-	-	-	-	-	-
CCC(=O)c1ccc(OCC(=O)O)c(OC)c1	-	-	-	-	-	-
O=C(Nc1ccc(S(=O)(=O)Nc2ncccn2)cc1)c1nn(Cc2ccccc2)c(=O)c2ccccc12	-	?	?	-	-	79µM
COc1ccc(N2Cc3ccccc3C2=O)cc1	-	-	-	-	-	-
CCN(c1ccc(C)cc1C)S(=O)(=O)c1nnc(NC(=O)c2ccc(F)cc2)s1	.	17.8µM	?	-	.	-
COc1ccccc1N(/N=C1\Sc2ccccc2C1=O)C(C)=O	-	-	?	-	-[11.6 µM]	89µM
CC1C(=O)Nc2ccc(S(=O)(=O)N3CCN(c4cccc(C(F)(F)F)c4)CC3)cc2NC1=O (stereo unspecified)	-	?	35µM	-	-[11.6 µM]	-
CCOc1ccccc1-n1c(SCC(=O)Nc2ccc(CC)cc2)nc2n[nH]c(C)c2c1=N	-	-	-	-	-	-
COc1ccccc1OCC(=O)Nc1nnc(-c2ccco2)s1	-	35.5µM	?	-	-	?
CCCn1c(NCc2ccco2)nc2c1c(=O)n(C)c(=O)n2C	?	22µM	?	?	-	?
C[C@@H]1CN([C@H](C)CO)C(=O)CCCn2nncc2CO[C@H]1CN(C)C(=O)c1ccc2ccn(C)c2c1	-	.	.	.	-	-
NS(=O)(=O)c1ccc(NS(=O)(=O)c2ccc(NC(=O)c3ccc(-c4ccccc4)cc3)cc2)cc1	-	?	56µM	?	?	?
COc1ccc(/C=N/N=C2/NC(=O)C(CC(=O)O)S2)cc1OCc1ccc(Cl)cc1Cl (stereo unspecified)	-56	-	-	-	?	?
CCOc1ccc2nc(NC(=O)CSc3nc(-c4ccccc4)c(C#N)c(=O)[nH]3)sc2c1	?	-	?	-	?	50.1µM
O=C1C(F)=CC(COC(c2ccccc2)(c2ccccc2)c2ccccc2)OC1n1cc(F)c(=O)[nH]c1=O (stereo unspecified)	?	.	?	-	?	50µM
Cc1ccc(Nc2cc(=O)[nH]c(=O)[nH]2)cc1C	-	-	-	-	-	-
COc1cc2c(cc1OC)C(O)=CC(=O)C2=O	-54	.	.	.	-	-
SMILES	PI5P4Ka inh	Pol beta inh	Pol iota inh	POLK inh	WRN inhibitor	POLH inh
COc1cc(C(=O)/C=C/Nc2ccc(NC(C)=O)cc2)cc(OC)c1OC	-	71µM	-	-	-	-
O=C(CNC(=O)c1cccc(F)c1)N/N=C/c1ccc(O)c([N+](=O)[O-])c1	-72	-	-	-	-	-
CCN1C(=O)/C(=C\c2ccc(-c3cccc(C(=O)OC)c3)o2)SC1=Nc1ccc(C(=O)O)cc1	.	-	.	.	.	.
COc1cccc(-n2nnnc2SCC(=O)Nc2ccc3c(c2)OCCO3)c1	-	?	?	-	-	?
CCN1CCN(c2cc(N3CCN(C(=O)c4ccco4)CC3)c3c4c(onc24)-c2ccccc2C3=O)CC1	-	-	28µM	-	-	-
CC(CN1CCN(c2ccccc2)CC1)c1ccccc1 (stereo unspecified)	.	-	45µM	-	-[11.6 µM]	-
CSc1nc(N2CCN(CCO)CC2)c2sc3nc(-c4ccco4)c4c(c3c2n1)CCC4	.	-	.	.	.	.
O=C(O)c1ccccc1-n1cccc1C(=O)O	-	25µM	?	-	-[11.6 µM]	40µM
COc1ccc2nc3sc(C(=O)NCCN4CCc5ccccc5C4)cc3cc2c1	-	20µM	-	-	-	?
CCCCOC(=O)C1=C(C)NC(=O)NC1c1ccc([N+](=O)[O-])s1 (stereo unspecified)	-	-	89.1µM	?	-	-
Cc1nc2c(C(=O)NCCc3ccccc3)cnn2c(C)c1Cc1c(F)cccc1Cl	.	-	-	-	.	-
CCc1ccc(NC(=S)N2CCNC(=O)C2CC(=O)OC)cc1 (stereo unspecified)	-	-	-	-	-	-
Cc1cc2nc3n(c2cc1C)CC1CC(C(=O)NCc2ccco2)N(C)C31 (stereo unspecified)	-	-	-	-	-	-
O=C(O)C1=CC(=C(c2ccc(O)c(C(=O)O)c2)c2ccc(O)c(C(=O)O)c2)C=CC1=O	.	0.022µM	0.05µM!	0.63µM!	.	0.13µM
COc1ccccc1NC(=O)c1nc[nH]c1C(=O)Nc1ccccc1OC	-	-	-	-	-	-
O=C(O)c1ccccc1-c1c2cc(Br)c(=O)c(Br)c-2oc2c(Br)c(O)c(Br)cc12	.	.	.	10µM	.	.
Cc1ccc(C2=NN(C(=O)CSc3nc4ncc(Cl)cc4[nH]3)C(c3ccco3)C2)cc1 (stereo unspecified)	-	?	-	-	-	-
Cc1ccc(S(=O)(=O)/N=C2\C=C(Nc3cccc(C(=O)O)c3)C(=O)c3ccccc32)c(C)c1	-	?	5.01µM	-	?	22.4µM
CC(=O)n1cc(N(C(=O)CCl)c2ccc(C)cc2)c2ccccc21	-	-	-	-	-	32µM
C=CCn1c(SCC(=O)NC2CCCC2)nnc1-c1cccnc1	-	-	-	-	-	-
COc1ccc(N2CCN(C(=O)c3cn(C)c4ccc(S(=O)(=O)N(C)C5CCCCC5)cc4c3=O)CC2)cc1	.	-	-	-	.	-
CCCCCC(=O)c1c(O)cc(OC)c(Cl)c1O	.	.	.	-	.	.
CCOCCCn1c(=S)[nH]c2cc(C(=O)N3CCN(c4ccccc4)CC3)ccc2c1=O	-	-	-	-	-	-
CC(=O)Nc1ccccc1O	-	-	-	-	-	-
O=C(N/N=C/c1cccnc1)c1ccc(NC(=O)c2cccc(Cl)c2)cc1	-	8.9µM	?	-	-	?
CC(=O)N1CCc2cc(S(=O)(=O)NC(Cc3ccccc3)C(=O)Nc3ccc(Cl)cc3)ccc21 (stereo unspecified)	.	-	-	-	.	-
NC(=O)[C@@H]1CCCN1C(=O)[C@H](Cc1cnc[nH]1)NC(=O)[C@@H]1CCC(=O)N1	.	.	.	-	.	.
O=S1(=O)CCOC[C@H](c2ccccc2)N1Cc1ccc(Cl)cc1Cl	.	.	-	-	.	.
